Shown are actives, neighbours in structure and some others; about 19% of the full set was active somewhere.
TDP1 cell CPT = growth inhibition of DT40 Tdp1-/-;hTDP1 cells with camptothecin (screen for TDP1 inhibitors); chicken DT40 Tdp1-/-;hTDP1 cells + 20 nM CPT, ATP luminescence, 48 h; Potency, µM (series often up to 46.2 µM), hits mostly inhibitors; AID 686979; 420,000 tested, 12% active; note: nearly all actives have a fitted effect of over 55% in size
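Cell growth measured by CellTiter-Glo luminescence after a minimum 48 h, 37 C compound exposure with 20 nM CPT in Tdp1-knockout DT40 cells stably expressing hTDP1, seeded 400/well; qHTS titration format.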
HepG2 viability = counter-screen for TGF-b inhibitors: cytotoxicity in HepG2 cells | HepG2 CAGA-GFP viability, ATP luminescence, 18 h | AID 588856 | 410,000 tested, 0.76% active | Potency, µM (doses to about 46.1 µM), most hits filed as cytotoxic
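CellTiter-Glo luminescence gave cytotoxicity after 18 hours at 37 degrees C. The cells were HepG2 CAGA-GFP in 1% FBS DMEM, stimulated with 500 pg/mL TGF-beta after compound addition. %Activity was normalised to no-cell wells (complete cell-killing) and DMSO (no toxicity), and curves were fitted and classified.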
TDP1 inh = TDP1 (human) enzyme inhibition. AID 485290. recombinant TDP1, AlphaScreen DNA substrate cleavage. Q9NUW8. 350,000 tested, 0.28% active. Potency, µM (titrated, usually from 130 µM), most hits filed as inhibitors; note: nearly all actives have a fitted effect of over 40% in size
Target sequence (Q9NUW8 whole entry, looked up): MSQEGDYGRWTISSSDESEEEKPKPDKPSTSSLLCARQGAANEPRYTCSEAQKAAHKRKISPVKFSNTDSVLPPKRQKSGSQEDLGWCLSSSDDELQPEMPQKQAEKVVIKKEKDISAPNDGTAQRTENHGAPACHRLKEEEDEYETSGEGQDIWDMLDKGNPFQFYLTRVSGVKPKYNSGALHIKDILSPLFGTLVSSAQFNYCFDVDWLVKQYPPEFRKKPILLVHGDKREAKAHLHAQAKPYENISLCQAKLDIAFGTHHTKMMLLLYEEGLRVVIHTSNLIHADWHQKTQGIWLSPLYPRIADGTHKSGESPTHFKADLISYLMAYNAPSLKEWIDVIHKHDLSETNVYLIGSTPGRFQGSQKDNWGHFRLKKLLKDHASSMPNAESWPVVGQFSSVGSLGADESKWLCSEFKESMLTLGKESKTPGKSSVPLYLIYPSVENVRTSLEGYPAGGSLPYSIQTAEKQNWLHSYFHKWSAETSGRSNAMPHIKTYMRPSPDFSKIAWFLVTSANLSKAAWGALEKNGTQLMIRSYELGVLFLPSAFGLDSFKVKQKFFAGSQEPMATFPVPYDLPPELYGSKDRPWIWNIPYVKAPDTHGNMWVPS
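AlphaScreen read-out: signal falls as enzyme removes the 3' tyrosine-FITC from a 5'-biotinylated DNA oligo (15 nM, 5 min, RT). Enzyme was E. coli-made recombinant Tdp1 at 1 nM, exposed to compound for 15 min beforehand; beads 10 ug/ml, 10 min.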
IL-1B inflam inh = inflammasome signaling inhibition, IL-1 beta readout. AID 743279. THP-1 LPS/ATP IL-1B secretion, AlphaLISA, 16 h; active compounds read low. 360,000 tested, 4.7% active. activity change, % at 57.5 µM; in the data active = activity change below about -50%; inconclusive = mostly about -30% to -49%
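Secreted IL-1B measured by AlphaLISA bead assay after 16 h compound exposure of THP-1 cells; compounds (final up to 57.5 uM) added 1 h before LPS (250 ng/mL) and ATP (1.25 mM) stimulation; lower signal means less secretion.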
TGFb SMAD3 inh = TGF-b pathway inhibition. HepG2 CAGA-GFP TGF-b/SMAD3 reporter, GFP fluorescence, 18 h; TGF-beta stimulated, 500 pg/mL final. Potency, µM (series often up to 46.1 µM), actives largely listed as inhibitors. 410,000 tested, 1.2% active. AID 588855; note: nearly all actives have a fitted effect of over 65% in size
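First, reporter cells (HEPG2 CAGA-GFP) rested 2 h at 37 degrees C. Next, compounds were pinned in and TGF-beta added to 500 pg/mL final. After 18 h, GFP was imaged per cell and summed per well.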
DT40 TDP1 no CPT = qHTS for Inhibitors of human tyrosyl-DNA phosphodiesterase 1 (TDP1): qHTS in cells in absence of CPT. DT40 Tdp1-/- hTDP1 cells, no CPT, ATP luminescence, 48 h. 420,000 tested, 15% active. Potency, µM (series often up to 46.2 µM), hits mostly inhibitors; note: nearly all actives have a fitted effect of over 55% in size
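Growth of hTDP1-complemented DT40 Tdp1-knockout cells is measured by ATP luminescence after at least 48 hr compound exposure at 37 °C, with DMSO substituting for the 20 nM CPT used in the parallel screen.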
Of the large screens only hits and unclear results are named; the others gave an inactive call. Unless noted, calls come from the whole dose curve; as a rule, active = well fitted curve in the direction sought with a large enough effect; inconclusive = small, poorly fitted or top-dose-only effect, or another doubt; inactive = no such curve, though single readings can be large; an effect the other way counts as inactive or inconclusive.

Cc1ccc(-c2nnn(CC(=O)N(c3ccc(F)cc3)C(C(=O)NC3CCCC3)c3ccco3)n2)o1 (stereo not drawn)	TDP1 cell CPT 15µM, DT40 TDP1 no CPT inconclusive
O=C(c1ccncc1)N1N=C(c2ccc(Br)cc2)CC1c1ccccc1O (stereo not drawn)	TDP1 cell CPT inconclusive, IL-1B inflam inh -62.6, TGFb SMAD3 inh inconclusive, DT40 TDP1 no CPT inconclusive
Cc1c(Cl)cccc1Nc1nn2c(=O)c3ccc(C(=O)N(C)Cc4ccccc4)cc3nc2s1	TDP1 cell CPT inconclusive, DT40 TDP1 no CPT inconclusive (no result: IL-1B inflam inh)
COc1ccc(N2CCN(C(=O)c3ccc(N4C(=O)NC5CC4(C)Oc4ccccc45)cc3)CC2)cc1 (stereo not drawn)	TDP1 cell CPT 29µM, IL-1B inflam inh inconclusive, DT40 TDP1 no CPT inconclusive
COc1ccccc1Nc1nc(-c2ccc3c(c2)NC(=O)CO3)cs1	TDP1 cell CPT 23µM, IL-1B inflam inh inconclusive, DT40 TDP1 no CPT 18µM
Cc1cccc(Nc2nc(C)cc(C)n2)c1	none (no result: TDP1 inh)
N#Cc1cc2c(nc1SCc1ccncc1)CCC2	TDP1 cell CPT 18µM, IL-1B inflam inh inconclusive, TGFb SMAD3 inh 13µM, DT40 TDP1 no CPT inconclusive
O=c1oc(=S)oc2c1[C@H](c1ccc(Cl)cc1)O[C@H](C1CC1)C2	none (no result: HepG2 viability, TDP1 inh, TGFb SMAD3 inh)
CCOC(=O)C1=C(C)N(C[C@@H]2CC[C@@H](Cc3ccc(-c4ccccc4)cc3)O2)C(=O)NC1c1ccc(Cl)cc1 (stereo partly drawn)	TDP1 cell CPT inconclusive, IL-1B inflam inh -52.1, TGFb SMAD3 inh inconclusive, DT40 TDP1 no CPT 20.6µM
Nc1cc(=O)[nH]c(SCCSc2cc(Cl)ccc2Cl)n1	TDP1 cell CPT inconclusive (no result: TDP1 inh)
Cc1cc(O)c(C=Nc2ccc(N3CCOCC3)cc2)c(C)c1Cl	DT40 TDP1 no CPT inconclusive (no result: TDP1 inh)
COc1ccc(-n2c(=O)c3c4c(sc3n(CC(=O)NCC3CCCO3)c2=O)CN(C(C)=O)CC4)cc1OC (stereo not drawn)	none (no result: TDP1 inh)
CC(=O)Nc1ccc(NC(=O)CSc2nc3c([nH]c4ccccc43)c(=O)n2-c2ccccc2F)cc1	TDP1 cell CPT inconclusive, DT40 TDP1 no CPT inconclusive
Cc1cc(Cl)ccc1OCC(=O)N[C@@H](Cc1ccccc1)c1nc2ccccc2[nH]1	TDP1 cell CPT 21µM, TGFb SMAD3 inh inconclusive, DT40 TDP1 no CPT 16µM
COC(=O)c1ccc(NC(=O)Nc2ccc(OC)cc2)cc1	TDP1 cell CPT inconclusive, IL-1B inflam inh inconclusive, DT40 TDP1 no CPT inconclusive
CCOc1ccc(-c2cc(C(=O)N3CCN(C)CC3)c3ccccc3n2)cc1	TDP1 cell CPT inconclusive, DT40 TDP1 no CPT inconclusive
Oc1ccccc1-c1cc(-c2ccc3c(c2)OCCO3)n[nH]1	TDP1 cell CPT inconclusive, IL-1B inflam inh -61, TGFb SMAD3 inh inconclusive, DT40 TDP1 no CPT inconclusive
Cn1c(=O)c2sccc2n2c(CCC(=O)N3CCN(c4ccc(F)cc4)CC3)nnc12	none (no result: TDP1 cell CPT, HepG2 viability, IL-1B inflam inh, TGFb SMAD3 inh, DT40 TDP1 no CPT)
CCOC(=O)N1CCC(NS(=O)(=O)c2cc3c(cc2Cl)NC(=O)CO3)CC1	TDP1 cell CPT 18µM, DT40 TDP1 no CPT 23µM
CCC(=O)Nc1ccc2nc(SCC(=O)N3CCOCC3)sc2c1	none
Cc1c(NC(=O)C(C)n2cc([N+](=O)[O-])cn2)c(=O)n(-c2ccccc2)n1C (stereo not drawn)	none
COc1cc(O)c(C(CCN2CCCC(C)C2)c2ccc3c(c2)OCO3)c(OC)c1 (stereo not drawn)	TDP1 cell CPT 16µM, TGFb SMAD3 inh inconclusive, DT40 TDP1 no CPT 16µM
CC(=O)c1ccc(N2CCN(C(=O)c3cc4cc5cc(C)ccc5nc4s3)CC2)cc1	none (no result: IL-1B inflam inh)
CC(=O)c1cccc(NC(=O)Cc2coc3cc4c(cc23)CCC4)c1	TDP1 cell CPT inconclusive, DT40 TDP1 no CPT 6.5µM

Screens from PubChem BioAssay.
